# Data reported in the supplement of paper PMC8728848.
# Shown is part of a subset that was picked to be rich in the strongest signals.
# Assays:
# Assay in all cases: glycan array binding signal (z-score within array); higher = stronger binding
# Conditions in all cases: glycan notation: IUPAC condensed, linker removed
# [1] = molecular target: Fuc(a1-2)Gal(b1-3)GalNAc(b1-4)[Neu5Ac(a2-3)]Gal(b1-4)Glc
# Procedure, shortened: (§1)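 Glycan array binding is given as a within-array Z-score, which can be read as non-binding when negative. The arrays, 3228 of them, came from the Consortium for Functional Glycomics database and were retained only where the protein sequence was available. Z-scores were averaged across arrays of the same protein sequence at different concentrations or buffers and across linkers.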
# Fuc(a1-2)Gal(b1-3)GlcNAc = molecular target: Fuc(a1-2)Gal(b1-3)GlcNAc
# Procedure, shortened: as §1
# [2] = molecular target: Fuc(a1-2)Gal(b1-3)GlcNAc(b1-3)Gal(b1-4)Glc
# Procedure, shortened: as §1
# [3] = molecular target: Fuc(a1-2)Gal(b1-3)[Fuc(a1-4)]GlcNAc(b1-2)Man(a1-3)[Fuc(a1-2)Gal(b1-3)[Fuc(a1-4)]GlcNAc(b1-2)Man(a1-6)]Man(b1-4)GlcNAc(b1-4)[Fuc(a1-6)]GlcNAc(b1-4)[Fuc(a1-6)]GlcNAc
# Procedure, shortened: as §1
# Fuc(a1-2)Gal(b1-4)GlcNAc = molecular target: Fuc(a1-2)Gal(b1-4)GlcNAc
# Procedure, shortened: as §1
# [4] = molecular target: Fuc(a1-2)Gal(b1-4)GlcNAc6S
# Procedure, shortened: as §1
# [5] = molecular target: Fuc(a1-2)Gal(b1-4)[Fuc(a1-3)]GlcNAc(b1-3)Gal(b1-4)[Fuc(a1-3)]GlcNAc(b1-3)Gal(b1-4)[Fuc(a1-3)]GlcNAc
# Procedure, shortened: as §1
# Fuc(a1-2)Gal6S(b1-4)Glc = molecular target: Fuc(a1-2)Gal6S(b1-4)Glc
# Procedure, shortened: as §1
# [6] = molecular target: Fuc(a1-2)[Gal(a1-3)]Gal(b1-4)GlcNAc
# Procedure, shortened: as §1
# [7] = molecular target: Fuc(a1-2)[Gal(a1-3)]Gal(b1-4)GlcNAc(b1-2)Man
# Procedure, shortened: as §1
# [8] = molecular target: Fuc(a1-2)[Gal(a1-3)]Gal(b1-4)[Fuc(a1-3)]Glc
# Procedure, shortened: as §1
# [9] = molecular target: Fuc(a1-2)[GalNAc(a1-3)]Gal(b1-3)GlcNAc(b1-6)GalNAc
# Procedure, shortened: as §1
# [10] = molecular target: Fuc(a1-2)[GalNAc(a1-3)]Gal(b1-4)GlcNAc(b1-3)GalNAc
# Procedure, shortened: as §1
# [11] = molecular target: Fuc(a1-3)[Gal3S(b1-4)]GlcNAc6S
# Procedure, shortened: as §1
# [12] = molecular target: Fuc(a1-3)[GalNAc(b1-4)]GlcNAc
# Procedure, shortened: as §1
# Fuc(a1-4)GlcNAc = molecular target: Fuc(a1-4)GlcNAc
# Procedure, shortened: as §1
# Gal(a1-3)Gal(b1-4)Glc = molecular target: Gal(a1-3)Gal(b1-4)Glc
# Procedure, shortened: as §1
# Gal(a1-3)Gal(b1-4)GlcNAc = molecular target: Gal(a1-3)Gal(b1-4)GlcNAc
# Procedure, shortened: as §1
# [13] = molecular target: Gal(a1-3)Gal(b1-4)GlcNAc(b1-2)Man
# Procedure, shortened: as §1
# [14] = molecular target: Gal(a1-3)Gal(b1-4)GlcNAc(b1-2)Man(a1-3)[Gal(a1-3)Gal(b1-4)GlcNAc(b1-2)Man(a1-6)]Man(b1-4)GlcNAc(b1-4)GlcNAc
# Procedure, shortened: as §1
# [15] = molecular target: Gal(b1-3)GalNAc(b1-3)Gal(a1-4)Gal(b1-4)Glc
# Procedure, shortened: as §1
# [16] = molecular target: Gal(b1-3)GalNAc(b1-4)Gal(b1-4)Glc
# Procedure, shortened: as §1
# [17] = molecular target: Gal(b1-3)GlcNAc(b1-2)Man(a1-3)[Gal(b1-3)GlcNAc(b1-2)Man(a1-6)]Man(b1-4)GlcNAc(b1-4)GlcNAc
# Procedure, shortened: as §1
# [18] = molecular target: Gal(b1-3)GlcNAc(b1-3)GalNAc
# Procedure, shortened: as §1
# [19] = molecular target: Gal(b1-3)[Fuc(a1-4)]GlcNAc(b1-2)Man
# Procedure, shortened: as §1
# [20] = molecular target: Gal(b1-4)GlcNAc(a1-6)Gal(b1-4)GlcNAc
# Procedure, shortened: as §1
# [21] = molecular target: Gal(b1-4)GlcNAc(b1-2)Man(a1-3)Man(b1-4)GlcNAc(b1-4)GlcNAc
# Procedure, shortened: as §1
# [22] = molecular target: Gal(b1-4)GlcNAc(b1-2)Man(a1-3)[Gal(b1-4)GlcNAc(b1-2)Man(a1-6)]Man(b1-4)GlcNAc(b1-4)GlcNAc
# Procedure, shortened: as §1
# [23] = molecular target: Gal(b1-4)GlcNAc(b1-2)Man(a1-3)[GlcNAc(b1-2)Man(a1-6)]Man(b1-4)GlcNAc(b1-4)GlcNAc
# Procedure, shortened: as §1
# [24] = molecular target: Gal(b1-4)GlcNAc(b1-2)[Gal(b1-4)GlcNAc(b1-4)]Man(a1-3)[GlcNAc(b1-4)][Gal(b1-4)GlcNAc(b1-2)[Gal(b1-4)GlcNAc(b1-6)]Man(a1-6)]Man(b1-4)GlcNAc(b1-4)GlcNAc
# Procedure, shortened: as §1
binder,measurement,setting,value
PX14343C-bfa-541-26-541 (Bacteroides fragilis) (protein) KAPLDEIADDSFWSDETLVKYYVNDLYSEISVDGLQLQENRSDNSVSAQRDKYRASWFKFNYDMVSASDPQDDDVWEDYYVKVRKCNRFFERIGTSTIEESEKSRLTGEVHFLRAMFYFEMVKRYGGVILLDKVLTMEDNWEIPRSSEKECYDFILEDLKKATEMLPASYGSREKGRATKGAAYALKSRVELYDKRYEDVIKSCAEVYKLGYELVDGTTPEKYRSIWWTTNKDNKEIIFDVQYKSPDVYNNMMVCNMVTYINDKYGDRGWGGLGPTQELIDAFEMADGTPATQYSQAPADQVFDINTCGIYEGREPRFYANIVFHGSQIFFNADKGAVTVDRYLMDTPDKGDGSLTGYNVWKWIDYDNYNYPYAGAGSPDFSTNWIILRYAEIYLNDAEARLETGDVEGARKAVNMIRQRVGLPDLTESDPEKLRELIRKERRIEFAFEEQRFYDVRRWKIGPETQTTLHGVRFVSPTEFKVTKTDIRTWNDRLYLTPVPHDEIVRSSVLKQNLGY,glycan array binding signal (z-score),[1],1.52
same,glycan array binding signal (z-score),Fuc(a1-2)Gal(b1-3)GlcNAc,0.399
same,glycan array binding signal (z-score),[2],-0.05
same,glycan array binding signal (z-score),[3],0.403
same,glycan array binding signal (z-score),Fuc(a1-2)Gal(b1-4)GlcNAc,-0.892
same,glycan array binding signal (z-score),[4],-0.542
same,glycan array binding signal (z-score),[5],-0.071
same,glycan array binding signal (z-score),Fuc(a1-2)Gal6S(b1-4)Glc,3.12
same,glycan array binding signal (z-score),[6],-0.674
same,glycan array binding signal (z-score),[7],-0.447
same,glycan array binding signal (z-score),[8],-0.83
same,glycan array binding signal (z-score),[9],0.051
same,glycan array binding signal (z-score),[10],0.855
same,glycan array binding signal (z-score),[11],-0.963
same,glycan array binding signal (z-score),[12],0.848
same,glycan array binding signal (z-score),Fuc(a1-4)GlcNAc,-0.619
same,glycan array binding signal (z-score),Gal(a1-3)Gal(b1-4)Glc,-0.559
same,glycan array binding signal (z-score),Gal(a1-3)Gal(b1-4)GlcNAc,7.53
same,glycan array binding signal (z-score),[13],-1.04
same,glycan array binding signal (z-score),[14],2.85
same,glycan array binding signal (z-score),[15],-0.233
same,glycan array binding signal (z-score),[16],-0.284
same,glycan array binding signal (z-score),[17],2.98
same,glycan array binding signal (z-score),[18],0.08
same,glycan array binding signal (z-score),[19],-0.63
same,glycan array binding signal (z-score),[20],8.35
same,glycan array binding signal (z-score),[21],0.345
same,glycan array binding signal (z-score),[22],-1.05
same,glycan array binding signal (z-score),[23],-1.28
same,glycan array binding signal (z-score),[24],3.53
